test system: LOC_OS01G51400-cb002; experiment: thermal shift delta Tm vs DMSO control; higher = stronger stabilization (binding); conditions: 12.5 µM; protein concentration 2 µM
Summary of the method: (§1)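 Purified, E. coli-expressed rice kinase domain constructs were tested by differential scanning fluorimetry in 96-well plates: 19.5 μl of 2 μM kinase in 100 mM potassium phosphate pH 7.5, 150 mM NaCl, 10% glycerol, 5 × SYPRO Orange, plus compound in DMSO. Fluorescence was read from 25°C to 95°C at 0.05°C/s. Melting temperatures came from Boltzmann fits, and the shift is the triplicate mean relative to protein with DMSO alone.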

Row | Compound | thermal shift delta Tm
1 | CCn1c(=O)c(-c2ccc(-c3cncs3)cc2Cl)cc2cnc(Nc3ccc(N4CCN(C)CC4)cc3)nc21 | 0.02 °C
2 | Cc1ccc(CNc2ncnc3ccc(-c4ccc(CO)o4)cc23)o1 | 0.24 °C
3 | COc1ccc(C(=O)Nc2sc3c(c2C(N)=O)CCCC3)cc1OC | 0.45 °C
4 | COc1cc2c(Oc3ccc4[nH]c(C)cc4c3F)ncnc2cc1OCCCN1CCCC1 [Cediranib (AZD2171)] | 0.05 °C
5 | CNC(=O)c1cccc(-c2ccc3c(N4CCOC[C@@H]4C)nc(N4CCOC[C@@H]4C)nc3n2)c1 [Vistusertib (AZD2014)] | 0.26 °C
6 | Cc1ccc(C(=O)Nc2ccc(CN3CCN(C)CC3)c(C(F)(F)F)c2)cc1C#Cc1cnc2[nH]ncc2c1 [GZD824 Dimesylate] | 0.45 °C
7 | Cc1ccccc1-n1c(Cn2nc(-c3cccc(O)c3)c3c(N)ncnc32)nc2cccc(C)c2c1=O | 0.33 °C
8 | Cc1nc(Nc2cnn(C3CCNCC3)c2)nc2c1N(C)C(=O)c1cc3ccccc3cc1N2C | 0.18 °C
9 | O=C1NCCc2[nH]c(-c3ccncc3)cc21 | 0.19 °C
10 | Cc1nc2c(-c3cnc(N)nc3)nc(N3CCOCC3)nc2n1C(C)C | 0.69 °C
11 | O=C(Nc1nc2cccc(-c3ccc(CN4CCS(=O)(=O)CC4)cc3)n2n1)C1CC1 [Filgotinib (GLPG0634)] | 0.32 °C
12 | Fc1ccc2[nH]ccc2c1-c1nc(N2CCOCC2)c2sc(CN3CCN(CC4CC4)CC3)cc2n1 | -0.02 °C
13 | CCOC(=O)c1cnc2ccc(-c3cncc(NS(=O)(=O)c4ccccc4)c3)cn12 | 0.6 °C
14 | CCOc1cn(-c2ccc(F)cc2C)nc1C(=O)Nc1ccc(Oc2ccnc3cc(OC)c(OC)cc23)c(F)c1 | 0.45 °C
15 | COc1ncc(-c2ccc3nccc(-c4ccnnc4)c3c2)cc1NS(=O)(=O)c1ccc(F)cc1F | 0.55 °C
16 | C=CC(=O)Nc1ccc(CN2C(=O)N(c3cc(OC)cc(OC)c3)Cc3cnc(Nc4ccc(N5CCN(C)CC5)cc4)nc32)cc1 | 0.02 °C
17 | COc1ccc(S(=O)(=O)N(C(C)=O)c2ccccc2/C=C/c2cc[n+]([O-])cc2)cc1 | -0.08 °C
18 | CNC(=O)c1ccccc1Nc1nc(Nc2ccc(N3CCOCC3)cc2OC)ncc1Cl | 0.36 °C
19 | O=C(O)c1ccc2c(c1)nc(Nc1cccc(Cl)c1)c1ccncc12 [Silmitasertib (CX-4945)] | 0.3 °C

Row | Compound | thermal shift delta Tm
20 | N#Cc1ccc2[nH]c(O)c(-c3ccc(CN4CCOCC4)cn3)c2c1 | 0.34 °C
21 | CN1CCC(COc2cnc(-c3cccc(Cn4nc(-c5cccc(C#N)c5)ccc4=O)c3)nc2)CC1 | 0.24 °C
22 | C[C@@H]1CN(CC(=O)Nc2ccc3c(c2)Cc2cccc(-c4cc(=O)cc(N5CCOCC5)o4)c2S3)C[C@H](C)O1 | 0.05 °C
23 | COc1cc(N2CCN(C)CC2)ccc1Nc1nccc(-c2cn(C)c3cnccc23)n1 | 0.19 °C
24 | COc1ccc(S(=O)(=O)N(CCO)c2ccccc2CN(C)C/C=C/c2ccc(Cl)cc2)cc1 [KN-93 Phosphate] | 0.28 °C
25 | COc1cc2ncnc(Nc3cccc(Cl)c3)c2cc1OC [AG-1478 (Tyrphostin AG-1478)] | 0.17 °C
26 | C=C[C@@](C)(/C=C/c1ccc(O)cc1)CCC=C(C)C [Bakuchiol] | 0.52 °C
27 | Cc1nc2ccc(-n3ncc(C(=O)c4cc5ccccc5[nH]4)c3N)cc2[nH]1 | 0.05 °C
28 | CC(C)NC(=O)C1CCC(n2c(NC(=O)c3ccc(F)cc3)nc3ccc(CN4CCC(C(C)(C)O)CC4)cc32)CC1 (configuration not stated) [Belizatinib (TSR-011)] | 0.56 °C
29 | CN(C[C@@H]1COCCO1)S(=O)(=O)Nc1ccc2ccc3ncc(-c4cnn(C)c4)cc3c(=O)c2c1 | 0.29 °C
30 | Cn1cc(/C=C2\C(=O)Nc3cccnc32)c2ccccc21 | 0.44 °C
31 | COc1cc(OC)c(C=C2C(=O)Nc3ccccc32)c(OC)c1 | 0.14 °C
32 | COc1ccc(/C=C/C(=O)C2(C(=O)/C=C/c3ccc(OC)c(OC)c3)CCCCC2)cc1OC | 0.07 °C
33 | N#C/C(=C(/N)Sc1ccc(N)cc1)c1ccccc1C(F)(F)F | -0.05 °C
34 | CNC(=O)CN1CCC(Oc2cc3c(Nc4cccc(Cl)c4F)ncnc3cc2OC)CC1 [Sapitinib (AZD8931)] | -0.05 °C
35 | CCS(=O)(=O)N1CCN(c2ccc(Nc3ncc(C(N)=O)c(NC4CC4)n3)cc2)CC1 | 1.11 °C
36 | O=C1NC(=O)C(=Cc2ccc(-c3ccc(F)cc3)o2)S1 (stereo in doubt) | 0.18 °C
37 | C[C@@H](N)c1ccc(C(=O)Nc2ccnc3[nH]ccc23)cc1 | 0.27 °C

test system: T1, LOC_OS01G52050-cb004; experiment: as above; conditions: 12.5 µM; protein concentration 2 µM
T1 sequence (whole entry): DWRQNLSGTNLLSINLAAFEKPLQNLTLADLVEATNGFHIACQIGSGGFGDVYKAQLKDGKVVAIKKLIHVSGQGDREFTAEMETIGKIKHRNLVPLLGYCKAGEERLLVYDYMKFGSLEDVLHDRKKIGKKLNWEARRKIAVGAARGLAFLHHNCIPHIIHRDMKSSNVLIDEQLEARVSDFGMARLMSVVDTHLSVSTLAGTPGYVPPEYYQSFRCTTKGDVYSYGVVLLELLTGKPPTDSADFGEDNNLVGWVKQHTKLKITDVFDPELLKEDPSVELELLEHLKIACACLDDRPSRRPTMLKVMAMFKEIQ
Summary of the method: as §1

Row | Compound | thermal shift delta Tm
38 | CCn1c(=O)c(-c2ccc(-c3cncs3)cc2Cl)cc2cnc(Nc3ccc(N4CCN(C)CC4)cc3)nc21 | -0.32 °C
39 | Cc1ccc(CNc2ncnc3ccc(-c4ccc(CO)o4)cc23)o1 | 1.21 °C
40 | COc1ccc(C(=O)Nc2sc3c(c2C(N)=O)CCCC3)cc1OC | 1.28 °C
41 | COc1cc2c(Oc3ccc4[nH]c(C)cc4c3F)ncnc2cc1OCCCN1CCCC1 [Cediranib (AZD2171)] | 0.09 °C
42 | CNC(=O)c1cccc(-c2ccc3c(N4CCOC[C@@H]4C)nc(N4CCOC[C@@H]4C)nc3n2)c1 [Vistusertib (AZD2014)] | -0.25 °C
43 | Cc1ccc(C(=O)Nc2ccc(CN3CCN(C)CC3)c(C(F)(F)F)c2)cc1C#Cc1cnc2[nH]ncc2c1 [GZD824 Dimesylate] | 3.71 °C
44 | Cc1nc(Nc2cnn(C3CCNCC3)c2)nc2c1N(C)C(=O)c1cc3ccccc3cc1N2C | 0.38 °C
45 | O=C1NCCc2[nH]c(-c3ccncc3)cc21 | 1.31 °C
46 | O=C(Nc1nc2cccc(-c3ccc(CN4CCS(=O)(=O)CC4)cc3)n2n1)C1CC1 [Filgotinib (GLPG0634)] | 1.03 °C
47 | Fc1ccc2[nH]ccc2c1-c1nc(N2CCOCC2)c2sc(CN3CCN(CC4CC4)CC3)cc2n1 | 0.03 °C
48 | CCOC(=O)c1cnc2ccc(-c3cncc(NS(=O)(=O)c4ccccc4)c3)cn12 | 0.54 °C
49 | CCOc1cn(-c2ccc(F)cc2C)nc1C(=O)Nc1ccc(Oc2ccnc3cc(OC)c(OC)cc23)c(F)c1 | 2.08 °C
50 | COc1ncc(-c2ccc3nccc(-c4ccnnc4)c3c2)cc1NS(=O)(=O)c1ccc(F)cc1F | 1.09 °C
51 | C=CC(=O)Nc1ccc(CN2C(=O)N(c3cc(OC)cc(OC)c3)Cc3cnc(Nc4ccc(N5CCN(C)CC5)cc4)nc32)cc1 | 0.08 °C
52 | COc1ccc(S(=O)(=O)N(C(C)=O)c2ccccc2/C=C/c2cc[n+]([O-])cc2)cc1 | 0.02 °C
53 | CNC(=O)c1ccccc1Nc1nc(Nc2ccc(N3CCOCC3)cc2OC)ncc1Cl | 1.17 °C
54 | O=C(O)c1ccc2c(c1)nc(Nc1cccc(Cl)c1)c1ccncc12 [Silmitasertib (CX-4945)] | 2.54 °C
55 | N#Cc1ccc2[nH]c(O)c(-c3ccc(CN4CCOCC4)cn3)c2c1 | 0.44 °C

Row | Compound | thermal shift delta Tm
56 | CN1CCC(COc2cnc(-c3cccc(Cn4nc(-c5cccc(C#N)c5)ccc4=O)c3)nc2)CC1 | 0.04 °C
57 | C[C@@H]1CN(CC(=O)Nc2ccc3c(c2)Cc2cccc(-c4cc(=O)cc(N5CCOCC5)o4)c2S3)C[C@H](C)O1 | 0.42 °C
58 | COc1cc(N2CCN(C)CC2)ccc1Nc1nccc(-c2cn(C)c3cnccc23)n1 | 1.15 °C
59 | COc1ccc(S(=O)(=O)N(CCO)c2ccccc2CN(C)C/C=C/c2ccc(Cl)cc2)cc1 [KN-93 Phosphate] | 0.47 °C
60 | COc1cc2ncnc(Nc3cccc(Cl)c3)c2cc1OC [AG-1478 (Tyrphostin AG-1478)] | 1.69 °C
61 | C=C[C@@](C)(/C=C/c1ccc(O)cc1)CCC=C(C)C [Bakuchiol] | 3.47 °C
62 | Cc1nc2ccc(-n3ncc(C(=O)c4cc5ccccc5[nH]4)c3N)cc2[nH]1 | 1.9 °C
63 | CC(C)NC(=O)C1CCC(n2c(NC(=O)c3ccc(F)cc3)nc3ccc(CN4CCC(C(C)(C)O)CC4)cc32)CC1 (configuration not stated) [Belizatinib (TSR-011)] | 4.45 °C
64 | CN(C[C@@H]1COCCO1)S(=O)(=O)Nc1ccc2ccc3ncc(-c4cnn(C)c4)cc3c(=O)c2c1 | 10.3 °C
65 | Cn1cc(/C=C2\C(=O)Nc3cccnc32)c2ccccc21 | 1.86 °C
66 | COc1cc(OC)c(C=C2C(=O)Nc3ccccc32)c(OC)c1 | -0.14 °C
67 | COc1ccc(/C=C/C(=O)C2(C(=O)/C=C/c3ccc(OC)c(OC)c3)CCCCC2)cc1OC | 0.63 °C
68 | N#C/C(=C(/N)Sc1ccc(N)cc1)c1ccccc1C(F)(F)F | 0.3 °C
69 | CNC(=O)CN1CCC(Oc2cc3c(Nc4cccc(Cl)c4F)ncnc3cc2OC)CC1 [Sapitinib (AZD8931)] | 0.01 °C
70 | CCS(=O)(=O)N1CCN(c2ccc(Nc3ncc(C(N)=O)c(NC4CC4)n3)cc2)CC1 | 5.37 °C
71 | O=C1NC(=O)C(=Cc2ccc(-c3ccc(F)cc3)o2)S1 (stereo in doubt) | 0.58 °C
72 | C[C@@H](N)c1ccc(C(=O)Nc2ccnc3[nH]ccc23)cc1 | 1.35 °C
